# Compound activity from PubChem.
# The list is not random: actives were taken first. Their share in the collection is about 4.6%.
# KKLEB tox: cytotoxicity in KKLEB CF airway cells, primary screen, cytotoxicity control for CF NF-kB inhibitor project, cell-based, uHTS, fluorescence assay plates; KKLEB CF airway cells viability, ATPlite luminescence, overnight; stronger effect = lower value; cells stimulated with P. aeruginosa culture filtrate; activity change (cytotoxicity), % at 5 µM; 0.36% of 360,000 active;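 active = corrected activity change at or below -50% at 5 µM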
# CF NFkB inh: inhibitors of PAF-induced NF-kB signaling, primary screen, cell-based, GFP fluorescence, uHTS; KKLEB NF-kB-GFP reporter, GFP fluorescence overnight; inhibition, % at 5 µM; 0.86% of 360,000 active; AID 588850, 2011;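 active = at least 50% inhibition at 5 µM, scaled per plate between neutral and stimulator controls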;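 note: PAF is a Pseudomonas aeruginosa culture filtrate used as stimulus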
# Mdm2 MdmX PPI: inhibitors of human Mdm2-MdmX association, primary screen, cell-based, luminescence, split luciferase, SaOS-2, uHTS. SaOS-2 split-luciferase Mdm2/MdmX complementation. 3% of 330,000 active. inhibition, % at 8 µM;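 active = inhibition of at least 50% at 8 µM in the primary screen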
# ABHD5-PLIN5 inh: ABHD5-PLIN5 interaction inhibitors, primary screen, cell lysate, split luciferase complementation, luminescence; Perilipin-5 (Homo sapiens) + 1-acylglycerol-3-phosphate O-acyltransferase ABHD5 (Homo …; Split G. princeps luciferase complementation, 4 h; inhibition, % at 4 µM; 0.78% of 360,000 active; AID 602281, 2012;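 active = inhibition above the mean inhibition across every tested compound plus 3 SD, cut at about 22% in these data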
# HIF-2a inh: HIF-2a reporter inhibitors, primary screen, luminescence, 786-0 RCC cells | 786-0 RCC cells HIF-2a reporter, luciferase luminescence, overnight | inhibition, % at 18.8 µM | 0.72% of 360,000 active | AID 624352, 2012;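 active = inhibition of the luminescence signal of 40% or more relative to plate controls, in a single-dose primary screen at 18.75 µM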
# Peg3 prom inh: Peg3 promoter-driven luciferase inhibitors, primary screen, cell-based, HeLa, luciferase luminescence. HeLa PEG-Prom luciferase reporter, overnight. inhibition, % at 20 µM. 1.7% of 360,000 active. AID 588405, 2011;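 active = inhibition of at least 50% at 20 µM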
# ABHD5-PLIN5 conf: ABHD5-PLIN5 interaction inhibitors, confirmation, biochemical, luminescence; inhibition, % at 4 µM; AID 651612, 2012; 67% of 2,200 active; shares compounds with ABHD5-PLIN5 inh; in the data active = inhibition above about 23%
# HNF4 split-luc: HNF4 dimerization inhibitors, counter-screen for ABHD5-PLIN5 interaction inhibitor project, biochemical, split-luciferase complementation, luminescence; shares compounds with ABHD5-PLIN5 inh; inhibition, % at 4 µM; 77% of 2,200 active;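 active = mean inhibition across replicate wells exceeding the computed hit threshold, cut at about 13% in these data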;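 note: light from luciferase halves that rejoin when HNF4 fusion proteins dimerize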
# Target sequence (P41235 whole entry, looked up, the tested form may be a part): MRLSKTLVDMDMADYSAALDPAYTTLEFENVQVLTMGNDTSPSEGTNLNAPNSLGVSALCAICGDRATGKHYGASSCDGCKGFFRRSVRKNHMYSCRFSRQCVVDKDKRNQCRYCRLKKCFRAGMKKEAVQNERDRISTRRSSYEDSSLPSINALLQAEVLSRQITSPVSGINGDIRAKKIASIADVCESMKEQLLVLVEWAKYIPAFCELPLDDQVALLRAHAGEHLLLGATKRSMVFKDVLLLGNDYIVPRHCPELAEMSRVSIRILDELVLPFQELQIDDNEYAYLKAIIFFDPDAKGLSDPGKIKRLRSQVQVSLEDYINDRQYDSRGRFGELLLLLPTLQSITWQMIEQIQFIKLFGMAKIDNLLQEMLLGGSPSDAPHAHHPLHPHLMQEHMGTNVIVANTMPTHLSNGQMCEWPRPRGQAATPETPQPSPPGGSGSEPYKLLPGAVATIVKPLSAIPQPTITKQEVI
# Hits are given with their value; i = inactive; nt = not tested or not shown.
SMILES,KKLEB tox,CF NFkB inh,Mdm2 MdmX PPI,ABHD5-PLIN5 inh,HIF-2a inh,Peg3 prom inh,ABHD5-PLIN5 conf,HNF4 split-luc
CCCCCSc1nncc(=O)[nH]1,i,i,i,i,i,i,nt,nt
N#C/C(=C\c1c(F)cccc1Cl)C(=O)NC1CC1,i,i,i,23,i,i,30,21
COc1ccc(C(CCN2CCOCC2)c2c(OC)cc(OC)c3c(-c4ccccc4)cc(=O)oc23)cc1 (stereo not drawn),i,i,i,25,i,i,i,i
COc1ccccc1COCC(O)CNCCc1ccc(C(F)(F)F)cc1 (stereo not drawn),i,i,i,i,i,i,nt,nt
CN(C)c1ccc(C=Cc2nccc3ccccc23)cc1,i,i,nt,i,i,i,nt,nt
CCCc1nc(C)c2c(=O)[nH]c(-c3cc(S(=O)(=O)N4CCN(CC)CC4)ccc3OCC)nn12,i,i,i,62,i,i,68,29
Cc1cc(C(F)(F)F)nn1Cc1ccc(C(=O)NCc2ccco2)o1,i,i,i,23,i,i,29,23
COc1cc2c(cc1NC(=O)CC1SC(N3CCCC3)=NC1=O)oc1ccccc12 (stereo not drawn),i,i,i,29,i,i,i,i
O=[N+]([O-])/C=C\c1ccc(N2CCCC2)c(F)c1,i,i,nt,64,46,101,98,100
N#CC1=C(N)NC(=S)C(C(N)=O)C1c1ccc([N+](=O)[O-])cc1 (stereo not drawn),i,i,i,52,i,i,i,i
COc1cccc(C=C(C(C)=O)C(=O)c2ccccc2)c1,nt,nt,nt,77,i,nt,87,80
CN(C)CCOc1ccccc1Cc1ccccc1,i,i,i,35,i,i,73,25
CC(C)NC(=O)Cn1nnc(-c2ccccc2)c1COc1ccc2ccccc2c1,i,i,nt,i,i,i,nt,nt
COc1ccc2c(c1)C1C=CCC1C(c1cc3c(cc1Br)OCO3)N2 (stereo not drawn),i,i,i,i,i,i,nt,nt
Cc1cccc(-c2ccc3ncnc(NCc4cccnc4)c3c2)c1,i,i,i,i,i,i,nt,nt
CCOC(=O)C1c2cccc(O)c2CCN1C(C)=O (stereo not drawn),i,i,nt,i,i,i,nt,nt
CCOc1ccc(Oc2ccccc2NC(=O)CCc2nc3ccccc3c(=O)[nH]2)cc1,i,i,nt,i,i,i,nt,nt
Cc1ccc(S(=O)(=O)NN=C(c2ccccc2)c2cccs2)cc1,i,i,nt,i,i,i,nt,nt
O=C1CC(c2ccco2)Cc2nc(N3CCc4ccccc4C3)ncc21 (stereo not drawn),i,i,i,28,i,i,i,23
CN(C)C(=O)c1cccc(-c2cnc3c(NC=O)cc(-c4ccccc4Cl)cn23)c1,i,i,nt,24,i,i,i,i
COc1ccc(N(CC(=O)NCc2ccc(C)cc2)S(=O)(=O)c2c(C)[nH]c(=O)[nH]c2=O)cc1,i,i,i,i,i,i,nt,nt
O=C(c1ccccc1)c1nn(-c2ccccc2)c(=O)cc1C(F)(F)F,i,i,i,i,i,i,nt,nt
Cc1ccc(N2C(=O)SC(Cc3ccccc3)C2=O)cc1 (stereo not drawn),i,i,i,i,i,i,nt,nt
Nc1nc(CCl)nc(Nc2ccccc2)n1,i,i,i,i,i,i,nt,nt
Cc1ccc(NC(=O)CCc2nnc3ccc(NCc4ccco4)nn23)nc1,i,i,i,39,i,i,i,24
SMILES,KKLEB tox,CF NFkB inh,Mdm2 MdmX PPI,ABHD5-PLIN5 inh,HIF-2a inh,Peg3 prom inh,ABHD5-PLIN5 conf,HNF4 split-luc
C[C@H](NC(=O)c1ccco1)C(=O)OCC(=O)N1CC(=O)Nc2ccccc21,i,i,i,i,i,i,nt,nt
CCc1ccc(/C(C)=N/NC(=O)c2ccccn2)cc1,i,i,i,i,i,i,nt,nt
COc1cc(OC)c(C(=O)/C=C/c2ccccc2)c(O)c1O,i,i,i,39,i,i,50,38
O=C(C=Cc1cccc(O)c1)c1ccccc1O,i,i,nt,45,i,i,93,75
C[C@]1(CO)CCC[C@@]2(C)C1CC[C@@H](CO)[C@@H]2CCc1ccoc1 (stereo partly drawn),i,i,i,i,i,i,nt,nt
Cc1nc(-c2ccccc2)sc1C(=O)/C=C/c1ccc(Cl)cc1,i,i,i,i,i,i,nt,nt
C=CC[C@@H](CC(=O)N[C@H](CO)Cc1ccccc1)C(=O)NCCOC(=O)[C@@H](CC=C)CC(=O)OC(C)(C)C,i,i,i,i,i,i,nt,nt
CC(C)C[C@@H](NC(=O)C1CCC(CNC(=O)[C@H](Cc2ccccc2)NC(=O)OC(C)(C)C)CC1)C(=O)O (stereo partly drawn),i,i,i,i,i,i,nt,nt
CCC(=O)Nc1ccc(/C=C(\C(C)=O)C(=O)c2ccccc2)cc1,i,i,i,28,i,i,44,51
CCN(Cc1ccncc1)C(=O)c1ccccc1NS(=O)(=O)c1ccc(F)cc1,i,i,i,i,i,i,nt,nt
COc1ccc([C@@H]2C[C@H]3[C@@H](CN2S(=O)(=O)c2ccccc2)C(=O)C[C@@H](c2cccc(Cl)c2)N3S(=O)(=O)c2ccc(C)cc2)cc1,i,i,nt,i,i,i,nt,nt
O=C(CSc1n[nH]c(-c2ccccc2)n1)NC(=O)NCc1ccco1,i,i,nt,23,i,i,i,i
CCCc1cc(CN2CCOCC2)c(O)c(CN2CCOCC2)c1O,i,i,nt,25,i,i,63,100
CCOC(=O)[C@@H]1[C@H]2COc3cc(OC)ccc3[C@@H]2N2C(=O)N(c3ccc(C(F)(F)F)cc3)C(=O)[C@@]12C,i,i,i,i,i,i,nt,nt
CN1C/C(=C/c2ccsc2)C(=O)/C(=C/c2ccsc2)C1,i,i,i,56,47,i,79,66
Cc1c(CC(=O)NCCC(=O)O)c(=O)oc2cc3oc4c(c3cc12)CCCC4,i,i,i,i,i,i,nt,nt
OC1CC2CCC(C1)N2CCCN1c2ccccc2Sc2ccc(Cl)cc21 (stereo not drawn),i,i,nt,27,i,105,i,16
CC1=C(C(=O)N(C(C)C)C(C)C)CC(CC(=O)NCCCCc2ccccc2)C(=O)N1Cc1ccc(F)cc1 (stereo not drawn),i,i,nt,i,i,i,nt,nt
Cc1cc(SCC(=O)NC(=O)NCc2ccco2)nc2c(C)cccc12,i,i,i,40,i,i,27,38
COC(=O)[C@@]12CCCCN1[C@H](c1ccc(-c3ccc(F)cc3)cc1)[C@@H]1C(=O)N(C)C(=O)[C@@H]12,i,i,i,i,i,i,nt,nt
